Screening results as filed in PubChem.
Shown are actives, neighbours in structure and some others; about 9% of the full set was active somewhere.
HPGD inh: qHTS Assay for Inhibitors of HPGD (15-Hydroxyprostaglandin Dehydrogenase). AID 894, 2007. Potency, µM, most hits filed as inhibitors. 150,000 tested, 4.3% active. purified HPGD, NADH fluorescence kinetic, PGE2 substrate. 15-hydroxyprostaglandin dehydrogenase [NAD(+)] (Homo sapiens), P15428; active = well fitted inhibition curve with a large enough effect, not every such curve was filed as active; inconclusive = small, poorly fitted or top-dose-only effect, or another doubt; inactive = no such curve, though single readings can be large or run the other way
Target sequence (P15428 whole entry, looked up): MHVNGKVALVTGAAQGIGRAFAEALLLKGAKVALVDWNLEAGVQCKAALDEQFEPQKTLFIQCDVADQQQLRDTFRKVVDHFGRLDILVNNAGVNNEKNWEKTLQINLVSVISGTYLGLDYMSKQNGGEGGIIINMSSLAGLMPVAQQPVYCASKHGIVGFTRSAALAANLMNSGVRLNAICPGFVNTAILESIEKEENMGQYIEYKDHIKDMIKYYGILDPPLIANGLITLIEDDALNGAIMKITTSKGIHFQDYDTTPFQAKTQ
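20 nM HPGD preincubated 15 min at room temperature with compound in 50 mM Tris-HCl pH 8, 0.01% Tween 20. Started with 1 mM NAD+ and 30 uM prostaglandin E2; NADH fluorescence (360/450 nm) read 5 times over 30-s intervals, last minus first.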
Lamin A splicing: qHTS Assay for Modulators of Lamin A Splicing; HeLa LMNA splicing GFP/RFP minigene ratio, 48 h; Potency, µM (series often up to 46.1 µM), actives largely listed as inhibitors; 200,000 tested, 0.01% active; AID 1487, 2009; active = well fitted inhibition curve with a large enough effect in the signal ratio, with a control signal flat, not every such curve was filed as active; inconclusive = small, poorly fitted or top-dose-only effect, or effect the other way, or a change in a side signal; the % refers to the signal ratio
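S3 HeLa cells stably expressing lamin A-EGFP splicing minigene plus DsRed2, 600 cells/well, 48 h compound exposure at 37C. Laser-scanning cytometry; analysed as GFP (500-530 nm)/RFP (575-640 nm) total intensity ratio; 0.5% DMSO vehicle.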
IMPase Li cell: qHTS Assay for Identifying the Cell-Membrane Permeable IMPase Inhibitors: Potentiation with Lithium | CHO-M1 cells, IP1 TR-FRET (IP-One), carbachol + lithium | 210,000 tested, 0.35% active | Potency, µM (doses to about 59.4 µM), actives largely listed as inhibitors | AID 1457, 2008;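 note: IP1 builds up when IMPase is blocked and the TR-FRET signal falls; nearly all actives have a fitted effect of over 50% in size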
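IP1 accumulation measured by competitive TR-FRET in lysed CHO-M1 cells after 30 min compound exposure at 37C, with a small lithium addition to potentiate weak responses. Hill-equation AC50 from ratio and donor-channel data.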
ALDH1A1 inh: qHTS Assay for Inhibitors of Aldehyde Dehydrogenase 1 (ALDH1A1); Aldehyde dehydrogenase 1A1 (Homo sapiens), P00352; Purified ALDH1A1, NADH fluorescence, propionaldehyde substrate; Potency, µM (top dose mostly 75.3 µM), hits mostly inhibitors; 220,000 tested, 7.3% active; AID 1030, 2008; active = well fitted inhibition curve with a large enough effect, not every such curve was filed as active; inconclusive = small, poorly fitted or top-dose-only effect, or another doubt; inactive = no such curve, though single readings can be large or run the other way
KinaseGlo FLuc: Counterscreen for Luciferase (Kinase-Glo TM) Inhibition | Luciferin 4-monooxygenase (Photuris pensylvanica), Q27757 | Kinase-Glo luciferase, ATP luminescence, 8 min | Potency, µM (titrated, usually from 38.3 µM), usual class: inhibitors | 200,000 tested, 0.28% active; note: nearly all actives have a fitted effect of over 60% in size
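Substrate mix (final 50 mM imidazole pH 7.2, 50 mM KCl, 7 mM MgCl2, 10 uM ATP, 0.01% Tween 20, 0.05% BSA) plus pin-tool compound, then Kinase-Glo detection mix; 8 min ambient, luminescence read.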
Hits are given with their value; 0 = inactive; ? = inconclusive; - = no result given; ! = a repeat was not active; [ ] = remark or other dose. Unless noted, calls come from the whole dose curve; as a rule, active = well fitted curve in the direction sought with a large enough effect; inconclusive = small, poorly fitted or top-dose-only effect, or another doubt; inactive = no such curve, though single readings can be large; an effect the other way counts as inactive or inconclusive.

SMILES	HPGD inh	Lamin A splicing	IMPase Li cell	ALDH1A1 inh	KinaseGlo FLuc
CCN(CC)C(=O)c1ccc2c(c1)C1C(Cl)C(Sc3ccccc3[N+](=O)[O-])CC1C(C(=O)O)N2 (stereo unspecified)	-	-	-	25µM	-
COc1ccc(N2C(=O)NC(=O)/C(=C\c3ccccc3[N+](=O)[O-])C2=O)cc1	-	0	0	19µM	0
N=C(N)n1cc(/C=N\N=C(N)N)cn1	0	-	0	0[13.5 µM]	0[7.66 µM]
Cc1cccc(N2C(=O)NC(=O)/C(=C\c3cc(C)n(-c4sc5c(c4C#N)CCCC5)c3C)C2=O)c1C	4µM	0	0	0.25µM	0
Cc1ccc(CN2CCN(Cc3ccccc3F)CC2)cc1	-	0	0	?	0
Oc1cc(Cl)c(Cl)cc1Cl	5.6µM	-	0	0	-
COc1cccc(N=Nc2c(O)[nH]c(=S)[nH]c2=O)c1	-	-	-	25µM	-
COc1ccc(C(c2ccc(OC)cc2)C(Cl)(Cl)Cl)cc1	0	0	0	14µM!	0
Cc1ccc(N2C(=O)NC(=O)/C(=C\c3cnc(-c4ccccc4)nc3)C2=O)cc1	?	0	0	8.9µM	0
COc1ccc(N2C(=O)NC(=O)/C(=C/c3ccc4c(c3)Cc3ccccc3-4)C2=O)cc1	-	-	0	?	0
N#CC(C#N)=Cc1ccc(O)c(O)c1	32µM	?	0	11µM	0
C=CCN1C(=O)NC(=O)/C(=C/c2ccoc2)C1=O	25µM	?	0	?	0
COc1ccc(OC)c(-n2c(O)c(C=Nc3c(C)n(C)n(-c4ccccc4)c3=O)c(=O)[nH]c2=O)c1	0	0	0	0	0
COc1ccc(O)c(C(C)(C)C)c1	0	-	0	0	0
CC(C)(C)c1ccccc1O	0	-	0	32µM	-
CN1C(=O)N(C)C(=O)C2(Cc3ccccc3N3CCOCC32)C1=O (stereo unspecified)	0	0	0	20µM	0
C#CCN1C(C)=C(C(=O)CCO)[C@@H](c2cccc(-n3oo3)c2)C(C(=O)OC)=C1C	0	-	0	0	0
CC(C)=C[C@H]1[C@@H](C(=O)OCc2cc3c(cc2Cl)OCO3)C1(C)C	0	-	0	0[13.5 µM]	0[7.66 µM]
C=C1CC2C(CC[C@]3(C)C(=O)CCC23)[C@]2(C)C=CC(=O)C=C12 (stereo partly specified)	0	?	0	28µM	0
Cn1cnc([N+](=O)[O-])c1Sc1ccc([N+](=O)[O-])cc1	-	-	0	7.9µM	0
CC(C)CC(=O)C[C@H](O)C(Cl)(Cl)Cl	0	-	0	0[13.5 µM]	0[7.66 µM]
CCC(C)N=Cc1c(O)n(-c2ccccc2)c(=O)[nH]c1=O (stereo unspecified)	?	0	0	?	0
O=C(C[N+]12CCC(CC1)C(OC(=O)c1ccccc1)C2)c1ccc([N+](=O)[O-])cc1 (stereo unspecified)	-	-	-	0	-
CC(C)CCNC(=O)c1cc(C(=O)c2cc(Br)ccc2O)cn(CCC(C)C)c1=O	-	-	0	0	0
CCC(C)c1ccc(N2C(=O)NC(=O)/C(=C/c3cccn3CCOc3ccc(C)cc3)C2=O)cc1 (stereo unspecified)	0	0	0	0	0
SMILES	HPGD inh	Lamin A splicing	IMPase Li cell	ALDH1A1 inh	KinaseGlo FLuc
NCCNCCNCCNCCN	0	?	0	32µM	-
CCc1ccc(/C=C(/C#N)C(N)=S)cc1	32µM	?	0	32µM	0
CN1CCC(O)(c2ccc(Cl)cc2)C(C(=O)c2ccc(Cl)cc2)C1 (stereo unspecified)	-	?	0	0.11µM	0
Cc1ccc(-n2nc(C)c(C3C(C#N)=C(N)Oc4c3c(=O)oc3ccccc43)c2Cl)cc1 (stereo unspecified)	0	?	0	0	0
CCCC(O)C(CC)CO (stereo unspecified)	0	?	0	0	-
O=C(OCC(=O)c1ccc([N+](=O)[O-])cc1)/C(=C/c1ccc(Cl)cc1)NC(=O)c1ccccc1	0	0	0	7.9µM	0
Nc1ccccc1C(=O)OCC(=O)N1CCc2ccccc21	?	0	0	?	0
C/C=C/C=O	0	-	0	0	-
O=C(O)c1cccc2c1NC(c1cccc([N+](=O)[O-])c1)C1CC(Sc3ccccc3[N+](=O)[O-])C(Cl)C21 (stereo unspecified)	-	0	0	3.5µM	0
NS(=O)(=O)c1ccc(-c2ccc([As](=O)(O)O)cc2)cc1	0	-	0	0[13.5 µM]	0[7.66 µM]
COC1=CC(=O)O[C@@H](/C=C/c2ccc3c(c2)OCO3)C1	0	-	0	25µM	-
N#CSCC(=O)N1c2ccccc2CCc2ccccc21	18µM	?	0	0.79µM	0
CC(C)(C)c1cc(C=C(C#N)C#N)cc(C(C)(C)C)c1O	?	?	0	8.9µM!	0
CC(=O)OC1C[C@]2(C)C(C(C)=O)CCC2C2CCC3=CC(=O)CC[C@@]3(C)C12 (stereo partly specified)	0	-	0	?	0
Oc1c(Cl)c(Cl)c(Cl)c(Cl)c1Cl (tested in a mixture with another compound)	-	-	0	0[13.5 µM]	0[7.66 µM]
Cc1cccc(N=Cc2c(O)n(-c3ccccc3C)c(=O)[nH]c2=O)c1	?	0	0	25µM	0
COc1ccc2c3c1OC1C[C@@H](O)C=C[C@@]31CCN(C)C2 (stereo partly specified)	0	?	0	0	0
CC[C@@H]1[C@@H]2Cc3ccc(O)cc3[C@@]1(CC)CCN2C	0	-	0	0[13.5 µM]	0[7.66 µM]
C=CCn1c(O)c(/C(CC)=N/NC(=S)Nc2ccccc2)c(=O)[nH]c1=O	-	-	-	18µM	-
CCOC(=O)N1CCN(Cc2ccccc2F)CC1	0	0	0	14µM	0
O=c1ccc2cc(O[C@H]3OC(CO)C(O)C(O)C3O)c(O)cc2o1 (stereo partly specified)	?	-	13µM	?	0
O=C1NC(=O)N(Cc2ccccc2Cl)C(=O)/C1=C/N1CCOCC1	0	0	0	0	0
N#CC(C#N)=Cc1ccc(-c2ccccc2)o1	0	?	0	?	0
NC(N)=NN=Cc1c(Cl)cccc1Cl	0	?	0	0	0
ClC=CCl	0	-	0	0	-
CCOC(=O)c1ccc(NC(c2ccc(N(C)C)cc2)P(=O)(OC(C)C)OC(C)C)cc1 (stereo unspecified)	-	0	0	?	0
CC(C)C(CCN1C(=O)c2ccccc2C1=O)c1ccco1 (stereo unspecified)	0	0	0	22µM	0
COC[C@H]1OC(=O)c2coc3c2[C@@]1(C)C1=C(C3=O)[C@H]2CCC(=O)[C@@]2(C)C[C@H]1OC(C)=O	32µM	-	0	28µM	0
